Inconclusive results are not listed. A call without a number means that no potency is given here. The source made the active and inactive calls. Calls come from the whole dose curve; as a rule, active = well fitted cell-killing curve with a large enough effect in the repeat runs; inconclusive = weak or mixed curves, or effect the other way; inactive = flat fitted curve, though single readings scatter.

In PubChem BioAssay (Tox21) one finds Potency data, which are given here for 40 compounds.
Potency is the fitted concentration of half-maximal effect.

The nature of the experiment: qHTS assay to identify small molecule antagonists of the estrogen receptor alpha (ER-alpha) signaling pathway using the BG1 cell line in the presence of 0.1 nM 17-beta-estradiol - cell viability counter screen (AID 1259241). Note: nearly all actives have a fitted effect of over 40% in size. The settings on record: VM7Luc4E2 (BG1) viability, CellTiter-Fluor protease, 22 h, 0.1 nM estradiol agonist added; series mostly up to 92.4 µM. From the text:
National Center for Advancing Translational Sciences [NCATS]
NIH Chemical Genomics Center [NCGC]
U.S. Environmental Protection Agency [EPA]
National Institutes of Environmental Health Sciences [NIEHS]
National Toxicology Program [NTP]
U.S. Food and Drug Administration [FDA]
Estrogen receptor (ER), a member of the nuclear hormone receptor plays an important role in development, metabolic homeostasis and reproduction. Two subtypes of ER, ER-alpha and ER-beta, have similar expression patterns with some uniqueness in both types. Endocrine disrupting chemicals (EDCs) and their interactions with steroid hormone receptors like ER causes disruption of normal endocrine function. Therefore, it is important to understand the effect of environmental chemicals in ER signaling pathway. For identifying ER antagonists, VM7Luc4E2 cell line was used to screen against Tox21 compound libraries.
VM7Luc4E2 cell line (provided by Denison MS, University of California) endogenously express full-length ER-alpha and is stably transfected with a plasmid containing four estrogen responsive elements (ERE) upstream of a luciferase reporter gene. The current screening for identification of ER-alpha inhibitors against Tox21 compound libraries used lower concentration (0.1 nM) of 17beta-Estradiol as a stimulator. The cytotoxicity of the Tox21 compound libraries against VM7Luc4E2 cell line was tested by measuring live-cell protease activity using CellTiter-Fluor assay in the same wells.
Tox21 Assay Protocol Summary:
VM7Luc4E2 cells were cultured in phenol red free assay medium containing 10% charcoal stripped FBS for 5 days prior to the assay. The cells were dispensed at 4,000 cells/well in 4 uL of assay medium into white wall/solid-bottom 1536-well plates (Corning Life Sciences, Corning, NY) using a Multidrop Combi (ThermoFisher Scientific, Waltham, MA) dispenser. After the assay plates were incubated at 37C and 5% CO2 for 24 hr, 23 nL of compounds dissolved in DMSO, positive controls or DMSO only was transferred to the assay plates by a Pintool station (Kalypsys, San Diego, CA). The transfer of compounds was followed by the addition of 1 uL of 0.1 nM (final concentration) agonist (17beta-Estradiol)/assay medium using a Flying Reagent Dispenser (FRD, Aurora Discovery, San Diego, CA). The plates were incubated at 37C and 5% CO2 for 22 hr. For cytotoxicity assay, 1 uL of CellTiter-Fluor reagent (Promega Corporation, Madison, WI) was added to each well using the FRD and after 30 min incubation at 37C and 5% CO2, The fluorescence intensity was measured using ViewLux plate reader (PerkinElmer, Shelton, CT).
`C(=C\c1ccccc1)/c1ccccc1`: the Potency entry was “inactive”.

Consider `C=C/C(C)=C/C/C=C(\C)CCC=C(C)C`, for which the Potency entry is “inactive”.

As for `COc1ccccc1Oc1c(NS(=O)(=O)c2ccc(C(C)(C)C)cc2)nc(-c2ncccn2)nc1OCCO`, the Potency result is “inactive”.

With `NNC(=O)CP(=O)(c1ccccc1)c1ccccc1`, the Potency entry was “inactive”.

Take `Oc1cccc(Nc2ccccc2)c1`: the Potency result is “inactive”.

As to `CN1C(=O)OC(C)(C)C1=O`, the Potency result was “inactive”.

`Clc1cc(Cl)nc(Cl)n1`: the Potency entry is “inactive”.

Regarding `O=C(O)C[C@H](NC(=O)OCc1ccccc1)C(=O)O`, the Potency entry is “inactive”.

For the compound `O=C(O)c1cccc(-c2noc(-c3ccccc3F)n2)c1`, the Potency result is “inactive”.

Consider `C[C@H]1c2cccc(O)c2C(O)=C2C(=O)[C@]3(O)C(O)=C(C(N)=O)C(=O)[C@@H](N(C)C)[C@@H]3[C@@H](O)[C@@H]21`, for which the Potency result is “inactive”.

With `O=c1[nH]c2ccc(Cl)cc2o1`, the Potency entry is “inactive”.

On to `CCCCCCNC(=O)n1cc(F)c(=O)[nH]c1=O`, for which the Potency entry is “inactive”.

Take `CCOC(=O)C1=C(C)NC(C)=C(C(=O)OC)C1c1cccc(Cl)c1Cl` (stereo not given): the Potency entry is “inactive”.

As to `CCCCN(CCCC)C(C(N)=O)c1ccc(OC)cc1` (stereo not given), the Potency entry is “inactive”.

On to `NC1[C@H]2CN(c3nc4c(cc3F)c(=O)c(C(=O)O)cn4-c3ccc(F)cc3F)C[C@@H]12` (stereo not given in full), for which the Potency result is “inactive”.

In the case of `c1ccc2sc(SN(C3CCCCC3)C3CCCCC3)nc2c1`, the Potency result is “inactive”.

As to `CC(C)=CC(=O)C=C(C)C`, the Potency entry is “inactive”.

With `CNC(=O)c1cnn(-c2nc(N)c3ncn([C@@H]4O[C@H](CO)[C@@H](O)[C@H]4O)c3n2)c1`, the Potency entry is “inactive”.

As for `CCCCOc1ccc(OCCCN2CCOCC2)cc1`, the Potency result was “inactive”.

In the case of `CCC1NC(=O)c2cc(S(N)(=O)=O)c(Cl)cc2N1` (stereo not given), the Potency result was “inactive”.

Take `C[C@]12CC[C@@H]3c4ccc(O)cc4CC[C@H]3[C@@H]1CC[C@@H]2OC(=O)CCC1CCCC1`: the Potency entry was “inactive”.

Take `N#CCc1ccc(Cl)cc1Cl`: the Potency result is “inactive”.

With `Oc1ccc(Cl)c2cccnc12`, the Potency entry was “inactive”.

On to `O[C@@H]1CO[C@H]2[C@@H]1OC[C@@H]2O`, for which the Potency entry was “inactive”.

For the compound `OCCOCC#CCOCCO`, the Potency result is “inactive”.

On to `Nc1ccc(N=Nc2ccccc2)c(N)c1`, for which the Potency was 26.7 µM (active).

On to `CC(=O)[C@H]1[C@H](C#N)C[C@H]2[C@@H]3CC=C4C[C@@H](O)CC[C@]4(C)[C@H]3CC[C@@]21C`, for which the Potency result was “inactive”.

Take `C=C(C)C(=O)OCCCCCCCCCCCCC`: the Potency entry is “inactive”.

For `O=C(O)c1ccc(OCCCOc2ccc(C(=O)O)cc2)cc1`, the Potency result is “inactive”.

Regarding `CCOC(=O)c1ccc(O)c(O)c1`, the Potency entry was “inactive”.

For `CC(=O)Oc1ccc([N+](=O)[O-])cc1CCl`, the Potency is 54.5 µM (active).

`CN1CCCC(CC2c3ccccc3Sc3ccccc32)C1` (stereo not given): the Potency result is “inactive”.

On to `CC1CC(OC(=O)C(O)c2ccccc2)CC(C)(C)N1C` (stereo not given), for which the Potency entry is “inactive”.

Take `c1cc(N(CC2CO2)CC2CO2)ccc1Cc1ccc(N(CC2CO2)CC2CO2)cc1` (stereo not given): the Potency result is “inactive”.

`CCCCCCC(C)(C)C(=O)O`: the Potency entry is “inactive”.

Turning to `CCCCCCCCOc1ccc(C(=O)O)cc1`, the Potency entry is “inactive”.

Turning to `C1COC1`, the Potency entry is “inactive”.

As for `Cc1ccccc1S`, the Potency result was “inactive”.

In the case of `OCCN1CCN(CCCN2c3ccccc3Sc3ccc(Cl)cc32)CC1`, the Potency result was “inactive”.

Take `CCC(C)COC(C)=O` (stereo not given): the Potency entry is “inactive”.
